# Source: PubChem
# Sampled rows, rich in hits. Any-hit rate of the full collection: about 4.5%.
# 697 NFkB inh = inhibitors of the PMA/ionomycin-induced NF-kB reporter in 697 B cells | 697 B-cell NF-kB luciferase reporter, 16 h | 330,000 tested, 0.33% active | inhibition, % at 4 µM; in the data active = inhibition above about 35%
# CSC inhib = cancer stem cell inhibition. cancer stem cell-like cells viability, luminescence. inhibition, % at 7.5 µM. 300,000 tested, 1.1% active. AID 2717; in the data active = inhibition above about 75%; tested in HMLE shEcad cells
# Mdm2-MdmX inh = disrupts the human Mdm2-MdmX interaction; inhibition, % at 8 µM; AID 485346; SaOS-2 split-luciferase Mdm2/MdmX complementation, luminescence; 330,000 tested, 3% active;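 active = inhibition of at least 50% at 8 µM in the primary screen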
# Jurkat NFkB inh = inhibitors of the PMA/ionomycin-induced NF-kB reporter in Jurkat cells. inhibition, % at 4 µM. PMA/ionomycin-induced NF-kB luciferase reporter, luminescence. 330,000 tested, 0.53% active. AID 435003; in the data active = inhibition above about 50%
# Beta cell apopt = beta cell apoptosis inhibition; INS-1E cytokine-induced death, ATP luminescence, 48 h; percent of positive-control rescue, neutral wells zero; 300,000 tested, 0.8% active; protection from apoptosis, % (concentration not given with the values);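 active = Every replicate reaches about 75%, or at least half do and their mean reaches it too, limit read from the data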;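 also: 0% = cytokine-treated negative control wells and 100% = positive control rescue; higher means more ATP so stronger rescue from cytokine killing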
# Gli-Sufu antag = Gli-Sufu pathway antagonism. Sufu-KO-LIGHT fibroblasts, Gli luciferase reporter luminescence. inhibition, % at 5 µM. 340,000 tested, 0.74% active;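 active = inhibition above about 55%, limit read from the data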;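 also: 0% = DMSO-treated cells and 100% = wells with medium but no cells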
# Mdm2 MdmX conf = human Mdm2/MdmX binding inhibition, confirmed. shares compounds with Mdm2-MdmX inh. inhibition, % at 8 µM. luminescent assay. 10,000 tested, 55% active; in the data active = inhibition above about 40%
# Full FLuc ctr = full-length luciferase inhibition in Mdm2/MdmX counter-screen; SaOS-2 full-length luciferase counterscreen, luminescence; inhibition, % at 8 µM; 6,200 tested, 77% active; AID 504607; shares compounds with Mdm2-MdmX inh;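 active = mean inhibition at 8 µM reaching about 37%, which flags the compound as non-specific, limit read from the data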;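 also: p53-null SaOS-2 cells with luciferase driven by a doxycycline-inducible promoter; compound on cells about two nights before reading with doxycycline added after day one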
# * marks the source's active call; other numbers are inactive results; x = no result given.
SMILES,697 NFkB inh,CSC inhib,Mdm2-MdmX inh,Jurkat NFkB inh,Beta cell apopt,Gli-Sufu antag,Mdm2 MdmX conf,Full FLuc ctr
Nc1nonc1-n1nnc(C(=O)N/N=C/c2ccc(O)cc2)c1COc1ccc(F)cc1,2,-3,23,0,-6,-24,x,x
CCOC(=O)c1c(NC(C)=O)sc2c(OCC(O)CNC(C)(C)C)c(Br)ccc12 (stereo not drawn),-12,23,100*,6,12,22,100*,54*
COc1ccccc1CN(C)C(=O)c1cc(-c2cc(OC)c(OC)c(OC)c2)nc2ccccc12,32,8,78*,6,14,21,77*,50*
CCc1cccc(N(C)C(N)=Nc2cccc3ccccc23)c1,23,-5,53*,3,-9,-4,35,x
O=C(c1cc(-c2ccccc2)nc2ccccc12)N1CCN(c2ccccc2O)CC1,-14,4,24,16,1,13,x,x
COc1cc(NC(=O)c2ccc(C)cc2C)ccc1NC(=O)c1cc2ccccc2o1,-1,1,84*,20,41,-8,62*,39*
COc1cc(NC(=O)c2ccccc2)c(OC)cc1NC(=O)CN1C(=O)N(C)C2(CCCCC2)C1=O,7,x,17,18,x,1,x,x
Cc1ccc2[nH]c(C)c(/C=C/c3cc[n+](C)cc3)c2c1,-17,15,74*,41,72,20,67*,54*
On1c(-c2ccc(Cl)cc2)nc2ccccc21,-44,7,-14,-29,1,-7,x,x
Fc1ccc(/C=C2\CCCC3=C2Nc2ncnn2C3c2ccc(F)cc2)cc1 (stereo not drawn),-25,-1,99*,41,3,6,47*,1
O=C(CN1CCCC1)Nc1ccc(Oc2ccc(NC(=O)CN3CCCC3)cc2)cc1,6,15,56*,-24,-1,10,53*,58*
COc1ccc2[nH]c3c(c2c1)CCN1C(=O)C(CC(=O)NCCN2CCOCC2)C[C@H](C(=O)N2CCOCC2)[C@@]31CCC1CCCC1 (stereo partly drawn),6,x,66*,x,x,0,-15,x
CC(=O)c1cccc(NC(=O)Nc2ccc3c(c2)N(C)C(=O)CS3)c1,-3,-4,51*,13,0,2,20,x
CC(=O)Oc1ccc(C(=O)Nc2cccc(C(=O)c3ccc(C)c(C)c3)c2)cc1,1,54,20,12,9,-3,x,x
Nc1c(C(=O)c2ccccc2O)cnn1-c1ccc(S(=O)(=O)N2CCOCC2)cc1[N+](=O)[O-],12,-8,70*,15,-1,x,15,x
O=C1NC(c2cccc(OCc3ccccc3)c2)Nc2ccccc21 (stereo not drawn),x,x,x,x,x,47,x,x
COc1ccc(Cl)cc1NC(=O)CN1CCN(Cc2ccccc2)CC1,6,-14,26,5,-7,9,x,x
FC(F)(F)c1ccc(C2[C@H]3CN(Cc4ccc(-c5ccccc5)cc4)[C@H](c4ccccc4)C34CC2(c2cccnc2)C4)cc1 (stereo partly drawn),-4,20,54*,8,6,11,38,58*
COc1cc(C)ccc1OCc1cc(C(=O)N2CCC(c3ccc(F)cc3)C2)no1 (stereo not drawn),-119,20,-129,-125,0,-55,x,x
Cc1cccc(/C(N)=N/OC(=O)c2cccc3ccccc23)c1,-75,-4,100*,-20,-1,x,78*,108*
CC(=O)c1ccc(NS(=O)(=O)c2ccc(-c3cnc(C4CC4)o3)cc2)cc1,-28,x,17,11,x,-9,x,x
COC(=O)C1=C(C)NC(C)=C(C(=O)O[C@@H]2CCCN(Cc3ccccc3)C2)[C@@H]1c1cccc([N+](=O)[O-])c1,2,69,54*,-1,4,9,20,x
Cc1nn(Cc2ccccc2Cl)c2sc(C(=O)Nc3ccccc3N3CCOCC3)cc12,12,54,55*,18,3,12,61*,61*
COc1ccc(/C(N)=N/OC(=O)N2CCOCC2)cc1,-35,10,62*,-28,6,-13,26,x
